# Data reported in PubChem BioAssay (NCI).
# Where “and” joins values, the source holds several entries; their conditions need not be identical. Equal values may be shown once. Compounds without any hit were thinned out: in the full panel of roughly 83,000, 20% have a hit.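 Treatment: one concentration, 48 hours, 96-well format. Scoring: percent growth, with anything below 10 considered active.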 Calls of active or inactive are those of the source.
# Test system: NCI-H460 lung
# Assay: NCI-60 one-dose screen, 48 h (100 = growth as untreated, 0 = no growth, -100 = all killed)
# Details: 1 µM
# Description: Growth inhibition of the NCI-H460 human Non-Small Cell Lung tumor cell line is measured as a screen for anti-cancer activity. Cells are grown in 96 well plates and exposed to the test compound for 48 hours. Compounds are tested at a single concentration, which is 10^-5 M for most compounds. The reported endpoint is percent growth (GI% or GIPRCNT), where numbers from 0 - 100% represent growth inhibition, and numbers from -100% - 0 represent cell death. For example, a value of 40 represents 60% growth inhibition. A value of 0 means no net growth occurred over the course of the experiment. A value of -40 indicates 40% of cells at the beginning of the experiment died by the end of the experiment. A value of -100 means all cells are dead at the end of the experiment.
# NCI-60 Human Tumor Cell Lines Screen was performed using the standard one-dose NCI protocol, which is described in more detail at https://dtp.cancer.gov/discovery_development/nci-60/default.htm.
# Compounds with GIPRCNT values below 10 were considered active. Activity score was based on GIPRCNT using the following formula: […]
# Score is 0 for GIPRCNT values of 100 or above, 50 for GIPRCNT values of 0, and 100 for GIPRCNT values of -100.
row,Structure (SMILES),growth
1,CNC(=O)c1cc(Oc2ccc(CC(=O)Nc3cc(C(C)(C)C)nn3C)cc2)ccn1,79.4% (inactive)

# Same assay, conditions: 10 µM
row,Structure (SMILES),growth
1,CC#C[C@]1(O)CC[C@H]2[C@@H]3CCC4=CC(=O)CCC4=C3[C@@H](c3ccc4c(c3)OCO4)C[C@@]21C,90.5% (inactive)
2,CNC(=O)c1cc(Oc2ccc(CC(=O)Nc3cc(C(C)(C)C)nn3C)cc2)ccn1,66.7% (inactive)

# Same assay, conditions: 10 µM unless noted
row,Structure (SMILES),growth
1,Cc1nn(-c2ccc(Cl)cc2)c2ncnc(N/N=C/c3ccccc3O)c12,5.04% (active) and 1.12% (active)
2,NC(=S)N/N=C(\c1ccc(Br)cc1)C1CC1,104% (inactive) and 102% (inactive)
3,CNC(=O)c1cc(Oc2ccc(NC(=O)Nc3ccc(Cl)c(C(F)(F)F)c3)cc2)ccn1,6.19% (active) and 2.65% (active)
4,Nc1nc2ncc(CNc3ccc(C(=O)N[C@@H](CCc4nn[nH]n4)C(=O)O)cc3)nc2c(=O)[nH]1,100% (inactive) and 101% (inactive)
5,O=C(Nc1ccc([N+](=O)[O-])cc1Cl)c1cc(Cl)ccc1O,0.171% (active) and -3.23% (active)
6,N#CC(C#N)=C/C=C/c1cccc([N+](=O)[O-])c1,-7.92% (active) and -72.3% (active)
7,CN(C)c1ccc(C(Cc2ccc3ccccc3n2)Cc2ccc3ccccc3n2)cc1,26.5% (inactive) and 73.7% (inactive)
8,CCN(CC)CCNc1ccc(C)c2sc3ccccc3c(=O)c12 (tested in a mixture with another compound),8.45% (active) and 5.28% (active)
9,CC(C)Oc1ccc2cc(-c3nn(CC4CCNCC4)c4ncnc(N)c34)ccc2c1,102% (inactive) and 15.8% (inactive)
10,COc1ccccc1NC(=O)OCC#CCOC(=O)Nc1ccccc1OC,110% (inactive) and 94.7% (inactive)
11,CC(C)N=c1cc2n(-c3ccc(Cl)cc3)c3ccccc3nc-2cc1Nc1ccc(Cl)cc1,13.1% (inactive) and 13.2% (inactive) and -4.66% (active)
12,Cc1n[nH]c(=O)n(/N=C\c2c[nH]c3ccccc23)c1=O,107% (inactive)
13,O=C1C2=C(C(=O)c3ccccc31)C(O)(S(=O)(=O)O)C(O)(S(=O)(=O)O)C1N=CC=CC21 (stereo not given),12.2% (inactive) and 4.17% (active)
14,O=C1c2ccccc2C(=O)c2c(NCCNCCO)ccc(NCCNCCO)c21,1.72% (active) and 5.39% (active) and 5.06% (active)
15,O=C(O)CSCc1nc2ccccc2[nH]1,105% (inactive)
16,CCOC(=O)C(C(=O)OCC)C(c1ccccc1)N1CCN(c2ccccc2)CC1 (stereo not given),116% (inactive) and 109% (inactive)
17,O=C1OC(Oc2ccc(Br)cc2)(c2ccccc2)c2ccccc21 (stereo not given),91.3% (inactive) and 87.8% (inactive)
18,CC1(C)[C@@H](OC(=O)CCC(=O)O)CC[C@]2(C)[C@H]3C(=O)C=C4[C@@H]5C[C@@](C)(C(=O)O)CC[C@]5(C)CC[C@@]4(C)[C@]3(C)CC[C@@H]12,103% (inactive) and -35.3% (active)

row,Structure (SMILES),growth
1,CC(=O)C(/C=N/C(N)=O)=C(/C)O,116% (inactive)
2,Nc1ccc(N=Nc2ccc(S(=O)(=O)O)cc2)cc1S(=O)(=O)O,103% (inactive) and 96.2% (inactive)
3,COc1cc2nc(N3CCC[C@@H](NC(=O)C4COc5ccccc5O4)C3)nc(N)c2cc1OC (stereo not given in full),105% (inactive) and 107% (inactive)
4,CC1CCCc2sc3nc(NNC(=O)c4cnccn4)n(-c4ccccc4)c(=O)c3c21 (stereo not given),3.62% (active) and -47.3% (active)
5,Cc1ccc(S(=O)(=O)Nc2ccc3cc([N+](=O)[O-])ccc3c2[N+](=O)[O-])cc1,76.4% (inactive) and 91.3% (inactive)
6,CC1=NN(c2ccccc2)C(=O)C1C(=O)c1ccccc1 (stereo not given),108% (inactive)
7,Oc1ccccc1C=NCC1CCC(CN=Cc2ccccc2O)CC1 (stereo not given),41.7% (inactive)
8,NS(=O)(=O)c1cc2c(cc1Cl)NC(C(Cl)Cl)NS2(=O)=O (stereo not given),110% (inactive) and 114% (inactive)
9,CN1C(=O)C(N=Nc2ccc([N+](=O)[O-])cc2)SC1=S (stereo not given),37.7% (inactive) and 45.3% (inactive)
10,CC(=O)c1ccc2c(c1)N(CCCN1CCN(CCO)CC1)c1ccccc1S2,101% (inactive) and -11.3% (active)
11,CCN(CC)CCOc1ccc(/C=N/Nc2nc3c([nH]2)c(=O)n(C)c(=O)n3C)cc1,109% (inactive) and 105% (inactive)
12,CCCCCN(CCCCC)CC(O)c1cc2c(c3ccccc13)CCCC2 (stereo not given),38.7% (inactive) and 25.8% (inactive)
13,Cc1ccc(-c2noc(CC(=O)c3ccc([N+](=O)[O-])cc3)n2)cc1,103% (inactive)
14,Cc1ncsc1CCO,118% (inactive) and 106% (inactive)
15,N#C/C(=C1C=C/C(=N/O)C(Br)=C/1)c1ccccc1,8.25% (active)
16,CC(=O)Nc1ccc(O)cc1,109% (inactive) and 105% (inactive) and 108% (inactive)
17,COc1ccc2ccccc2c1/C=N/N1CCCCC1,109% (inactive)

# Same assay, conditions: 30 µM
row,Structure (SMILES),growth
1,CNC(=O)c1cc(Oc2ccc(CC(=O)Nc3cc(C(C)(C)C)nn3C)cc2)ccn1,80.7% (inactive)

# Same assay, conditions: 100 µM
row,Structure (SMILES),growth
1,CC#C[C@]1(O)CC[C@H]2[C@@H]3CCC4=CC(=O)CCC4=C3[C@@H](c3ccc4c(c3)OCO4)C[C@@]21C,-45.9% (active)
